Source: PubChem (National Center for Advancing Translational Sciences (NCATS))
A selection: hits, their analogues and other compounds. The true share with any hit is near 0.96%.
Fluorescein autfl: compound autofluorescence in fluorescein spectral region; 59,000 compounds, 0.91% hits; Compound autofluorescence, 480/540 nm, fluorescein-equivalent; hits give high values; max fluorescein-equivalent concentration, M; in the data active means max fluorescein-equivalent concentration above about 10 nM; inconclusive means between about 1.1 nM and that limit
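Autofluorescence profiling; 100 mM Tris, pH 8.0; incubation 15 min at RT; ex/em 480/540 nm; result as fluorescein-equivalent concentration.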
Resorufin autofl: compound fluoresces in the resorufin spectral region; Compound fluorescence, resorufin region 547/598 nm, buffer; hits give high values; max dye-equivalent concentration, M; 59,000 compounds, 0.04% hits
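Compounds in 100 mM Tris buffer, pH 8.0, incubated 15 min at room temperature, then read with 547 nm excitation and 598 nm emission filters. Fluorescence was converted to dye-equivalent concentration using an on-plate six-point resorufin standard curve.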
TexasRed autofl: compound fluoresces in the Texas Red spectral region; max dye-equivalent concentration, M; 59,000 compounds, 0.06% hits; Compound fluorescence, Texas Red channel, 547/618 nm; hits give high values; in the data active means max dye-equivalent concentration above about 10 nM; inconclusive means between about 1.1 nM and that limit
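Pin-transferred compounds and Texas Red standards go into 100 mM Tris buffer, pH 8.0. After 15 min at room temperature, plates are imaged with 547/618 nm filters. Each value is a dye-equivalent concentration derived from the per-plate dye curve.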
A488 fluor: compound autofluorescence in A488 spectral region; compound autofluorescence, A488 spectral region, dye equivalency; Compound Type: qHTS ECL - MLSMR; max dye equivalency, M; 59,000 compounds, 0.1% hits
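Compounds pin-transferred into 100 mM Tris buffer, pH 8.0, incubated 15 min at room temperature, then imaged with 480 nm excitation/540 nm emission filters. Fluorescence converted to Alexa 488 dye-equivalent concentration via an on-plate six-point A488 standard curve.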
A647 fluor: compound autofluorescence in A647 spectral region | AID 592 | Compound fluorescence, A647 channel (570/671 nm), Tris buffer | 59,000 tested, under 10 active | max dye-equivalent concentration, M;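 further: values scaled relative to a standard on each plate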
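Compounds pinned into 100 mM Tris pH 8.0, 15 min at room temperature, then read with 570 nm excitation/671 nm emission filters. Fluorescence normalized to an on-plate six-point Alexa 647 standard curve, giving dye-equivalent concentration per compound concentration.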
Rhodamine fluor: rhodamine region autofluorescence; Rhodamine-region fluorescence, 547/598 nm, Tris buffer; hits give high values; 59,000 compounds, 0.05% hits; max dye-equivalent concentration, M; in the data active means max dye-equivalent concentration above about 11 nM; inconclusive means between about 1.1 nM and that limit
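Compound fluorescence in 100 mM Tris, pH 8.0, read after 15 min at room temperature with 547 nm excitation and 598 nm emission. Output is dye-equivalent concentration from an on-plate rhodamine standard series.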
The depositor's hits bear a star; ! = not active in a repeat. Unless noted, how the calls were made is not given here.

For C=C[C@@H]1CN2CC[C@H]1C[C@H]2[C@@H](O)c1ccnc2ccccc12 the results were Fluorescein autfl inactive, Resorufin autofl inactive, TexasRed autofl inactive, A488 fluor inactive, A647 fluor 1e-09 and Rhodamine fluor inactive.
`CC1=C[C@@H]2c3cccc4[nH]cc(c34)C[C@H]2N(C)C1` gave Fluorescein autfl 5.9e-08M*, Resorufin autofl inactive, TexasRed autofl inactive, A488 fluor inconclusive, A647 fluor 3.5e-08 and Rhodamine fluor inactive.
O=C(Cn1ncc2c3ccccc3n(Cc3cccc(Cl)c3)c2c1=O)N1CCC2(CC1)OCCO2 was read as Fluorescein autfl 2.5e-08M*, Resorufin autofl inactive, TexasRed autofl inconclusive, A488 fluor inconclusive, A647 fluor 1e-09 and Rhodamine fluor inactive.
For CC(C)[C@]1(NC(=O)[C@H]2C=C3c4cccc5[nH]cc(c45)C[C@H]3N(C)C2)O[C@@]2(O)[C@H]3CCCN3C(=O)[C@H](Cc3ccccc3)N2C1=O the results were Fluorescein autfl inconclusive, Resorufin autofl inactive, TexasRed autofl inactive, A488 fluor inactive, A647 fluor 1e-09 and Rhodamine fluor inactive.
`CN1C[C@H](CO)C=C2c3cccc4[nH]cc(c34)C[C@H]21` gave Fluorescein autfl 1.5e-08M*, Resorufin autofl inactive, TexasRed autofl inactive, A488 fluor inactive, A647 fluor 6.5e-09 and Rhodamine fluor inactive.
Oc1ccc2c3c1O[C@@H]1c4[nH]c5c(c4C[C@@]4(O)[C@@H](C2)N(CC2CC2)CC[C@]314)C[C@]1(O)[C@@H]2Cc3ccc(O)c4c3[C@@]1(CCN2CC1CC1)[C@H]5O4 was read as Fluorescein autfl inconclusive, Resorufin autofl inactive, TexasRed autofl inactive, A488 fluor inactive, A647 fluor 1.9e-09 and Rhodamine fluor inactive.
For CC(C)[C@@]1(NC(=O)[C@@H]2C=C3c4cccc5[nH]cc(c45)C[C@@H]3N(C)C2)O[C@]2(O)[C@H]3CCCN3C(=O)[C@H](Cc3ccccc3)N2C1=O the results were Fluorescein autfl 2.9e-08M*, Resorufin autofl inactive, TexasRed autofl inactive, A488 fluor inconclusive, A647 fluor 1.7e-09 and Rhodamine fluor inactive.
CC(C)[C@@]1(NC(=O)[C@@H]2C[C@@H]3c4cccc5[nH]cc(c45)C[C@H]3N(C)C2)O[C@@]2(O)[C@@H]3CCCN3C(=O)[C@H](Cc3ccccc3)N2C1=O was read as Fluorescein autfl inconclusive, Resorufin autofl inactive, TexasRed autofl inactive, A488 fluor inactive, A647 fluor 1e-09 and Rhodamine fluor inactive.
Screening CC(C)[C@H]1C(=O)N2CCC[C@H]2[C@]2(O)O[C@](NC(=O)[C@@H]3C=C4c5cccc6[nH]cc(c56)C[C@H]4N(C)C3)(C(C)C)C(=O)N12 returned Fluorescein autfl 5.3e-08M*, Resorufin autofl inactive, TexasRed autofl inactive, A488 fluor inconclusive, A647 fluor 1e-09 and Rhodamine fluor inactive.
CC(C)[C@@]1(NC(=O)[C@@H]2C=C3c4cccc5[nH]cc(c45)C[C@H]3N(C)C2)O[C@@]2(O)[C@@H]3CCCN3C(=O)[C@H](Cc3ccccc3)N2C1=O was read as Fluorescein autfl 3.8e-08M*, Resorufin autofl inactive, TexasRed autofl inactive, A488 fluor inconclusive, A647 fluor 1e-09 and Rhodamine fluor inactive.
CN1C[C@@H](CS(=O)(=O)N(C)C)C[C@H]2c3cccc4c3c(cn4C)C[C@@H]21 was read as Fluorescein autfl 1.9e-08M*, Resorufin autofl inactive, TexasRed autofl inconclusive, A488 fluor inactive, A647 fluor 1e-09 and Rhodamine fluor inactive.
For C/C=C1\C[C@H](C)[C@](O)(CO)C(=O)OCC2=CCN3CC[C@@H](OC1=O)[C@@H]23 the results were Fluorescein autfl inactive, Resorufin autofl inactive, TexasRed autofl inactive, A488 fluor inactive, A647 fluor 3.4e-09 and Rhodamine fluor inactive.
For CN1C[C@@H](CNC(=O)OCc2ccccc2)C[C@H]2c3cccc4c3c(cn4C)C[C@@H]21 the results were Fluorescein autfl 3.9e-08M*, Resorufin autofl inactive, TexasRed autofl inactive, A488 fluor inconclusive, A647 fluor 1e-09 and Rhodamine fluor inactive.
`CN1C[C@H](C(=O)N[C@@]2(C)O[C@@]3(O)[C@H]4CCCN4C(=O)[C@@H](Cc4ccccc4)N3C2=O)C=C2c3cccc4[nH]cc(c34)C[C@@H]21` gave Fluorescein autfl 1.8e-08M*, Resorufin autofl inactive, TexasRed autofl inactive, A488 fluor inactive, A647 fluor 3.1e-08 and Rhodamine fluor inactive.
`CC[C@H]1[C@@H]2C[C@@H]3[C@@H]4N(C)c5ccccc5[C@@]45C[C@@H]([C@H]2[C@@H]5O)N3[C@@H]1O` gave Fluorescein autfl inactive, Resorufin autofl inactive, TexasRed autofl inactive, A488 fluor inactive, A647 fluor 1e-09 and Rhodamine fluor inactive.
Screening CCN1C[C@@]2(C)CC[C@H](O)[C@@]34[C@@H]5C[C@H]6[C@H](O)[C@@H]5[C@](O)(C[C@@H]6OC)[C@H](C[C@@H]23)[C@H]14 returned Fluorescein autfl inactive, Resorufin autofl inactive, TexasRed autofl inactive, A488 fluor inactive, A647 fluor 1.3e-09 and Rhodamine fluor inactive.
`COc1cccc2c1C(=O)c1c(O)c3c(c(O)c1C2=O)C[C@](O)(/C(C)=N\O)C[C@@H]3O[C@H]1C[C@H](N)[C@@H](O)[C@H](C)O1` gave Fluorescein autfl 7.6e-08M*, Resorufin autofl 1.7e-08M*, TexasRed autofl 1.9e-08M*, A488 fluor inconclusive, A647 fluor 1e-09 and Rhodamine fluor 3e-08M*.
For CCC(=NC1CCN(Cc2ccccc2)CC1)c1c(O)[nH]c(=O)[nH]c1=O the results were Fluorescein autfl inactive, Resorufin autofl inactive, TexasRed autofl inactive, A488 fluor inactive, A647 fluor 1e-09 and Rhodamine fluor inactive.
For N#CC(C#N)=Cc1cc(O)c(O)c(O)c1 the results were Fluorescein autfl 4.4e-08M*, Resorufin autofl inactive, TexasRed autofl inactive, A488 fluor inconclusive, A647 fluor 5.8e-08 and Rhodamine fluor inactive.
N[C@@H](Cc1cc(O)c(O)cc1O)C(=O)O was read as Fluorescein autfl inactive, Resorufin autofl inactive, TexasRed autofl inactive, A488 fluor inactive, A647 fluor 5.5e-09 and Rhodamine fluor inactive.
`C=CCN1CC[C@@]23CCCC[C@@H]2[C@@H]1Cc1ccc(O)cc13` gave Fluorescein autfl inactive, Resorufin autofl inactive, TexasRed autofl inactive, A488 fluor inactive, A647 fluor 1e-09 and Rhodamine fluor inactive.
For CC[C@H](CO)NC(=O)[C@@H]1C=C2c3cccc4[nH]cc(c34)C[C@@H]2N(C)C1 the results were Fluorescein autfl 2.7e-08M*, Resorufin autofl inactive, TexasRed autofl inactive, A488 fluor inactive, A647 fluor 1.8e-08 and Rhodamine fluor inactive.
Screening CC(C)[C@@]1(NC(=O)[C@H]2C[C@H]3c4cccc5[nH]cc(c45)C[C@@H]3N(C)C2)O[C@]2(O)[C@H]3CCCN3C(=O)[C@H](Cc3ccccc3)N2C1=O returned Fluorescein autfl inconclusive, Resorufin autofl inactive, TexasRed autofl inactive, A488 fluor inactive, A647 fluor 2.5e-08 and Rhodamine fluor inactive.
Screening C[C@@H](CO)NC(=O)[C@H]1C=C2c3cccc4[nH]cc(c34)C[C@H]2N(C)C1 returned Fluorescein autfl inconclusive, Resorufin autofl inactive, TexasRed autofl inactive, A488 fluor inactive, A647 fluor 1e-09 and Rhodamine fluor inactive.
